Screen size: about 5,500 compounds; about 2,000 (36%) were called active. Not shown: some 18% with an inconclusive outcome. Cut-off read from the data, not from the text of the source: active = normalized growth mostly below about 0.91 (no sharp cut-off); inconclusive = no clear call, values can overlap the other calls; inactive = mostly above about 0.92. This is one part of the list.
Experiment: chemical genetic growth profiling, strain panel (AID 1159580);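 note: tested at 20 µM; growth read once vehicle control cultures reached saturation at 30 °C; 1 = growth at the plate median or of vehicle wells; lower values mean less growth of the strain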
Conditions: growth OD

Measured: normalized growth

CN(C)CCc1c[nH]c2ccc(CS(=O)(=O)N3CCCC3)cc12
inactive: S. cerevisiae deletion strains, locus YJR075W, strain HOC1, stronger effect = lower value 1 | S. cerevisiae deletion strains, locus YKL009W, strain mrt4, stronger effect = lower value 0.992 | S. cerevisiae deletion strains, locus YKL068W, stronger effect = lower value 0.987 | S. cerevisiae deletion strains, locus YKL085W, strain MDH1 (second series), stronger effect = lower value 0.983 | S. cerevisiae deletion strains, locus YKL085W, strain MDH1, stronger effect = lower value 0.983 | S. cerevisiae deletion strains, locus YKL160W, strain elf1, stronger effect = lower value 1.03 | S. cerevisiae deletion strains, locus YKL190W, strain CNB1, stronger effect = lower value 1 | S. cerevisiae deletion strains, locus YKR001C, strain vps1, stronger effect = lower value 0.988 | S. cerevisiae deletion strains, locus YKR026C, strain gcn3, stronger effect = lower value 0.976 | S. cerevisiae deletion strains, locus YKR091W, strain srl3, stronger effect = lower value 1.01 | S. cerevisiae deletion strains, locus YLL001W, strain dnm1, stronger effect = lower value 0.971 | S. cerevisiae deletion strains, locus YLL026W, stronger effect = lower value 0.98 | S. cerevisiae deletion strains, locus YLL041C, strain sdh2, stronger effect = lower value 1 | S. cerevisiae deletion strains, locus YLR027C, strain aat2, stronger effect = lower value 0.997 | S. cerevisiae deletion strains, locus YLR039C, strain RIC1, stronger effect = lower value 0.971 | S. cerevisiae deletion strains, locus YLR058C, strain SHM2, stronger effect = lower value 0.991 | S. cerevisiae deletion strains, locus YLR102C, strain apc9, stronger effect = lower value 0.995 | S. cerevisiae deletion strains, locus YLR113W, strain HOG1, stronger effect = lower value 0.979 | S. cerevisiae deletion strains, locus YLR221C, strain rsa3, stronger effect = lower value 0.96 | S. cerevisiae deletion strains, locus YLR258W, strain gsy2, stronger effect = lower value 1 | S. cerevisiae deletion strains, locus YLR262C, strain YPT6 (second series), stronger effect = lower value 1 | S. cerevisiae deletion strains, locus YLR262C, strain YPT6, stronger effect = lower value 0.968 | S. cerevisiae deletion strains, locus YLR268W, strain sec22, stronger effect = lower value 0.971 | S. cerevisiae deletion strains, locus YLR320W, strain mms22, stronger effect = lower value 0.945 | S. cerevisiae deletion strains, locus YLR330W, strain CHS5, stronger effect = lower value 0.988 | S. cerevisiae deletion strains, locus YLR342W, strain FKS1 (second series), stronger effect = lower value 1.02 | S. cerevisiae deletion strains, locus YLR342W, strain FKS1, stronger effect = lower value 1.01 | S. cerevisiae deletion strains, locus YLR357W, strain rsc2, stronger effect = lower value 1.01 | S. cerevisiae deletion strains, locus YLR370C, strain arc18, stronger effect = lower value 0.992 | S. cerevisiae deletion strains, locus YLR371W, strain rom2, stronger effect = lower value 0.983 | S. cerevisiae deletion strains, locus YLR384C, strain iki3, stronger effect = lower value 0.983 | S. cerevisiae deletion strains, locus YLR418C, strain cdc73, stronger effect = lower value 0.959 | S. cerevisiae deletion strains, locus YML016C, strain PPZ1, stronger effect = lower value 0.987 | S. cerevisiae deletion strains, locus YML032C, strain rad52, stronger effect = lower value 0.99 | S. cerevisiae deletion strains, locus YML120C, strain ndi1, stronger effect = lower value 0.972 | S. cerevisiae deletion strains, locus YML124C, strain tub3, stronger effect = lower value 0.979 | S. cerevisiae deletion strains, locus YMR058W, strain fet3, stronger effect = lower value 0.976 | S. cerevisiae deletion strains, locus YMR078C, strain ctf18, stronger effect = lower value 0.986 | S. cerevisiae deletion strains, locus YMR125W, strain sto1, stronger effect = lower value 0.999 | S. cerevisiae deletion strains, locus YMR129W, stronger effect = lower value 0.98 | S. cerevisiae deletion strains, locus YMR205C, strain PFK2, stronger effect = lower value 0.967 | S. cerevisiae deletion strains, locus YMR223W, strain ubp8, stronger effect = lower value 0.996 | S. cerevisiae deletion strains, locus YMR231W, strain pep5, stronger effect = lower value 0.991 | S. cerevisiae deletion strains, locus YMR263W, strain SAP30, stronger effect = lower value 1.01 | S. cerevisiae deletion strains, locus YMR307W, strain GAS1, stronger effect = lower value 0.994 | S. cerevisiae deletion strains, locus YNL067W, strain RPL9B, stronger effect = lower value 1.03 | S. cerevisiae deletion strains, locus YNL071W, strain lat1, stronger effect = lower value 0.985 | S. cerevisiae deletion strains, locus YNL128W, strain TEP1, stronger effect = lower value 1 | S. cerevisiae deletion strains, locus YNL153C, strain GIM3, stronger effect = lower value 0.995 | S. cerevisiae deletion strains, locus YNL183C, strain NPR1, stronger effect = lower value 0.926 | S. cerevisiae deletion strains, locus YNL209W, strain ssb2, stronger effect = lower value 0.974 | S. cerevisiae deletion strains, locus YNL233W, strain BNI4, stronger effect = lower value 0.988 | S. cerevisiae deletion strains, locus YNL248C, strain rpa49, stronger effect = lower value 1.03 | S. cerevisiae deletion strains, locus YNL250W, strain rad50, stronger effect = lower value 0.986 | S. cerevisiae deletion strains, locus YNL271C, strain bni1, stronger effect = lower value 0.984 | S. cerevisiae deletion strains, locus YNL298W, strain CLA4, stronger effect = lower value 0.981 | S. cerevisiae deletion strains, locus YNL307C, strain MCK1, stronger effect = lower value 0.985 | S. cerevisiae deletion strains, locus YNL322C, strain KRE1 (second series), stronger effect = lower value 1.02 | S. cerevisiae deletion strains, locus YNL322C, strain KRE1, stronger effect = lower value 0.999 | S. cerevisiae deletion strains, locus YNR049C, strain mso1, stronger effect = lower value 0.997 | S. cerevisiae deletion strains, locus YNR052C, strain pop2, stronger effect = lower value 0.992 | S. cerevisiae deletion strains, locus YOL006C, strain TOP1, stronger effect = lower value 0.959 | S. cerevisiae deletion strains, locus YOL012C, strain htz1 0.726 | S. cerevisiae deletion strains, locus YOL147C, strain pex11, stronger effect = lower value 0.995 | S. cerevisiae deletion strains, locus YOR001W, strain rrp6, stronger effect = lower value 0.938 | S. cerevisiae deletion strains, locus YOR061W, strain CKA2, stronger effect = lower value 0.994 | S. cerevisiae deletion strains, locus YOR069W, strain VPS5, stronger effect = lower value 0.992 | S. cerevisiae deletion strains, locus YOR070C, strain gyp1, stronger effect = lower value 1 | S. cerevisiae deletion strains, locus YOR080W, strain dia2, stronger effect = lower value 1 | S. cerevisiae deletion strains, locus YOR083W, strain WHI5, stronger effect = lower value 1 | S. cerevisiae deletion strains, locus YOR106W, strain vam3, stronger effect = lower value 1.04 | S. cerevisiae deletion strains, locus YOR136W, strain idh2, stronger effect = lower value 0.983 | S. cerevisiae deletion strains, locus YOR144C, strain elg1, stronger effect = lower value 0.981 | S. cerevisiae deletion strains, locus YOR184W, strain ser1, stronger effect = lower value 0.989 | S. cerevisiae deletion strains, locus YOR231W, strain MKK1, stronger effect = lower value 0.957 | S. cerevisiae deletion strains, locus YOR265W, strain rbl2, stronger effect = lower value 0.99 | S. cerevisiae deletion strains, locus YOR270C, strain vph1, stronger effect = lower value 0.945 | S. cerevisiae deletion strains, locus YOR290C, strain snf2, stronger effect = lower value 1.02 | S. cerevisiae deletion strains, locus YOR316C, strain cot1, stronger effect = lower value 0.989 | S. cerevisiae deletion strains, locus YPL051W, strain arl3, stronger effect = lower value 1.02 | S. cerevisiae deletion strains, locus YPL055C, strain LGE1, stronger effect = lower value 1.02 | S. cerevisiae deletion strains, locus YPL078C, strain atp4, stronger effect = lower value 1.02 | S. cerevisiae deletion strains, locus YPL106C, strain sse1, stronger effect = lower value 1.02 | S. cerevisiae deletion strains, locus YPL240C, strain hsp82, stronger effect = lower value 0.985 | S. cerevisiae deletion strains, locus YPL241C, strain CIN2, stronger effect = lower value 1.03 | S. cerevisiae deletion strains, locus YPL256C, strain CLN2, stronger effect = lower value 0.959 | S. cerevisiae deletion strains, locus YPR119W, strain clb2, stronger effect = lower value 0.994 | S. cerevisiae deletion strains, locus YPR141C, strain kar3, stronger effect = lower value 0.983 | S. cerevisiae deletion strains, locus YPR163C, strain tif3, stronger effect = lower value 0.985 | S. cerevisiae deletion strains, locus YPR167C, strain met16, stronger effect = lower value 0.982 | S. cerevisiae deletion strains, strain wtn01, stronger effect = lower value 0.99 | S. cerevisiae strains, strain wild type, stronger effect = lower value 1.02

— PubChem BioAssay AID1159580 (chemical genetic matrix, 2015)
